Tb PYK inh: T. brucei pyruvate kinase inhibition; Q57TT1; TbPYK enzyme, Kinase-Glo Plus ATP luminescence, 45 min; Potency, µM (top dose mostly 76.8 µM), for the others: top-dose activity, negative = inhibition, actives largely listed as inhibitors; 0.12% of 410,000 active; note: potency is the fitted concentration of half-maximal effect; nearly all actives have a fitted effect of over 50% in size
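Glycolytic pyruvate kinase of T. brucei was incubated with substrate, test compound and 130 uM ADP for 45 minutes at room temperature. Luminescent Kinase-Glo Plus signal was measured after 10 minutes.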
VACV Venus inh: inhibitors of vaccinia virus (Venus reporter); Vaccinia virus Venus reporter expression, fluorescence; Potency, µM (doses to about 36.5 µM), for the others: top-dose activity change, negative = inhibition, actives largely listed as inhibitors; 0.46% of 330,000 active; AID 720580; calls by dose curve; tested in A549 cells; note: potency is the fitted concentration of half-maximal effect; nearly all actives have a fitted effect of over 30% in size
HCMV antiviral: blocks human cytomegalovirus replication; HFF cells, HCMV-luciferase reporter, 72 h; stronger effect = lower value; activity change, negative = inhibition, % at 57.5 µM; 4.5% of 410,000 active; in the data active = activity change below about -60%; inconclusive = no clear call, values can overlap the other calls; inactive = above about -39%
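HFF cells seeded 16 h at 37C, treated with compounds, infected with luciferase-reporter HCMV at MOI 1 PFU/cell; luciferase read at 72 h post infection, normalized to buffer-only and Salinomycin controls.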
VACV mCherry inh: vaccinia inhibition (mCherry reporter); Vaccinia virus mCherry reporter infection, fluorescence; Potency, µM (titrated, usually from 36.5 µM), for inactives: top-dose activity change, negative = inhibition, actives largely listed as inhibitors; 0.63% of 310,000 active; AID 720579; calls by dose curve; tested in A549 cells; note: potency is the fitted concentration of half-maximal effect; nearly all actives have a fitted effect of over 35% in size
LmPK inh: LmPK (Leishmania mexicana) enzyme inhibition; Q27686; purified LmPK, Kinase-Glo ATP luminescence, 1 h; Potency, µM (series often up to 57.5 µM), inactives show at the top dose activity change, negative = inhibition, hits mostly inhibitors; 0.37% of 290,000 active; AID 1721; note: potency is the fitted concentration of half-maximal effect
Target sequence (Q27686 whole entry, looked up): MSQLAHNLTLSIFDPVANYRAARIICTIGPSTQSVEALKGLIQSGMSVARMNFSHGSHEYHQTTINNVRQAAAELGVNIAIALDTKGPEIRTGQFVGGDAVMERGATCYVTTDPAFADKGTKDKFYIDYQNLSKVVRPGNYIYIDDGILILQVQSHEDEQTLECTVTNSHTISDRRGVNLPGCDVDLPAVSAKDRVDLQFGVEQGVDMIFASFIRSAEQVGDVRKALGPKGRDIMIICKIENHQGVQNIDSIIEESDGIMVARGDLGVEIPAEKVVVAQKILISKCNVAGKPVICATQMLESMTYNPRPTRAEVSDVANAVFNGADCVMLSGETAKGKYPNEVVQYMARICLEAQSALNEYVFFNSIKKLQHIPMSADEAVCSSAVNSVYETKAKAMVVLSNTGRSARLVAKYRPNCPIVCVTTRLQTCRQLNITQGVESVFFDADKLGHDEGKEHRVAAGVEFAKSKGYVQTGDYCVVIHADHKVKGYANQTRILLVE
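Purified LmPK (0.1 nM) with 0.5 mM PEP and 0.1 mM ADP in imidazole buffer pH 7.2 with MgCl2/KCl, 1 h at room temperature. ATP formed was read by luciferase luminescence and normalized to no-enzyme and uninhibited controls.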
* hit, by the source's call; i = inactive; ? = inconclusive; . = no result shown; + = active, no number; ! = a repeat was not active; [ ] = dose if it differs, or a comment. A selection: hits, their analogues and other compounds. The true share with any hit is near 5%. Unless noted, calls come from the whole dose curve; as a rule, active = well fitted curve in the direction sought with a large enough effect; inconclusive = small, poorly fitted or top-dose-only effect, or another doubt; inactive = no such curve, though single readings can be large; an effect the other way counts as inactive or inconclusive. % is set by controls: 0 for no effect and ±100 for the full control effect.

SMILES	Tb PYK inh	VACV Venus inh	HCMV antiviral	VACV mCherry inh	LmPK inh
COc1cc(/C=C2\SC(c3ccc(C)cc3)=NC2=O)cc(OC)c1O	?	-2%	-75*	-17%	?
COc1ccccc1Cn1c(C)c(C(=O)NCc2cccc(C)c2)sc1=O	3%	-4%	-61*	i	.
Cn1c(SCC(=O)NCCc2ccccc2)nnc1-c1ccncc1	0%	.	24	.	6%
COC(=O)[C@]12CCCCC=C1N(Cc1cccc3ccccc13)C(=O)[C@H](CC(=O)NCC13CC4CC(CC(C4)C1)C3)C2	-3%	-15%	-85*	-7%	.
Cn1nccc1C(=O)NC1CCCc2c1cnn2-c1ccc(C(C)(C)C)cc1 (stereo not given)	-5%	-26%	-61*	-5%	-1%
Cn1nc(-c2ccc(Cl)cc2)nc2c(=O)n(C)c(=O)nc1-2	.	2µM*	.	2µM*	1%
COc1ccc(/C=C/C(=O)N(CCC(N)=O)c2ccccc2)cc1S(=O)(=O)N1CCOCC1	-4%	-3%	-13	-11%	.
CCn1c(SC/C=C/c2ccccc2)nnc1-c1cnccn1	-8%	.	9	.	1%
COc1cccc(-c2nc(S(=O)(=O)c3ccc(C)cc3)c(N3CCCCC3)o2)c1	3%	-1%	-25	-8%	.
O=C(COc1ccc(Cl)cc1)Nc1ccc(C(=O)NCc2cccnc2)cc1	-9%	.	.	.	0%
CC(C)CN(C(=O)c1ccc2c(c1)OCCO2)c1c(N)n(Cc2ccccc2)c(=O)[nH]c1=O	2%	-9%	-16	-1%	.
Cc1cc(O)c(C(=O)/C=C/c2cccc([N+](=O)[O-])c2)c(=O)o1	-1%	-11%	-19	i	?
CCc1nnc2c3cnn(-c4ccccc4)c3ncn12	1%	-2%	43	?	-6%
O=C1NC(Cc2ccc(O)cc2)c2nc3cc(F)c(F)cc3c(=O)n2-c2cc3ccccc3cc21 (stereo not given)	-1%	?	-19	-15%	.
Cc1cccc(C)c1NC(=O)Cn1nnc(C(=O)Nc2ccc(F)cc2F)c1N	-5%	.	-65*	.	0%
CC(=O)OC(C)(C)/C=C/C(=O)[C@](C)(O)C1[C@H](O)C[C@@]2(C)C3CC=C4C(C=C(O[C@@H]5O[C@H](CO)[C@@H](O)[C@H](O)[C@H]5O)C(=O)C4(C)C)[C@]3(C)C(=O)C[C@]12C (stereo not given in full)	-12%	22µM*	-86*	-12%	.
Cc1oc(=O)c(NC(=O)c2ccc(Cl)cc2)cc1C(=O)c1ccccc1	?	.	-33	.	-1%
Cc1ccc(C2C=C(c3ccc(Cl)cc3)Nc3nc(NC(=O)c4ccco4)nn32)cc1 (stereo not given)	-12%	-5%	-62*	-17%	.
Cc1cccc(NC(=O)CSc2nnnn2C2CCCC2)c1	2%	-7%	10	-5%	8%
Cc1ccc(C2C=C(c3ccccc3)Nc3nc(N4C(=O)CCC4=O)nn32)cc1 (stereo not given)	-11%	-10%	-62*	-20%	3%
O=C(C1CC1)N1CCc2cc(S(=O)(=O)N3CCCc4ccccc43)ccc21	-24%	-26%	-68*	?	2%
COc1ccc(CNc2nn3c(-c4cccc(C(=O)N(C)C)c4)cnc3s2)cc1	-15%	-19%	-66*	-20%	.
COC(=O)c1ccc2c(=O)n(Cc3ccco3)c(SCC(=O)Nc3cc(C)on3)nc2c1	-2%	.	-95*	.	-1%
Cc1ccc(Cn2c(C(=O)O)c(CNCc3ccc(OC(C)C)cc3)c3ccc(C)cc32)cc1	0%	?	-105*	?	.
Cc1nc2nc(SCC(=O)NCCCN3CCCCCC3)nn2c(C)c1Cc1ccccc1Cl	-2%	.	+	.	2%
SMILES	Tb PYK inh	VACV Venus inh	HCMV antiviral	VACV mCherry inh	LmPK inh
CCn1c2ccccc2c2cc(/C=N/O)ccc21	-2%	.	-74*	.	0%
COc1ccc(C(=O)c2c(-c3ccc(OC)cc3)oc3ccccc23)cc1	-10%	-12%	14	-26%	.
CSCC[C@H](NC(=O)C1CCN(C(=O)[C@@H](N)Cc2ccccc2)CC1)C(=O)O	-1%	.	22	.	2%
O=C(OCc1nc2ccccc2s1)C1CCN(C2=NS(=O)(=O)c3ccccc32)CC1	-9%	.	-26	.	7%
CCCN(CCC)Cc1c(C(=O)N/N=C/C(C)=C\c2ccco2)nnn1-c1nonc1N	4%	?	?	10µM*	5%
Cc1ccc(-n2ncc3c2ncn2c(C)nnc32)cc1C	4%	0%	-67*	i	-14%
COc1cc(C2NC(=S)NC(C)=C2C(=O)OC(C)C)ccc1OC(C)C (stereo not given)	-14%	.	-36	.	-1%
COc1ccc2[nH]c3c(c2c1)CCN1C(=O)C(CC(=O)NCCc2ccccn2)C[C@H](C(=O)N2CCCCC2)[C@@]31CCc1ccccc1 (stereo not given in full)	-5%	-28%	-7	?	.
O=C(Cn1nc(-c2ccccc2Cl)ccc1=O)Nc1ccc(Br)cc1	0%	-2%	-23	i	8%
O=C(NCCCN1CCOCC1)c1ccc2c(c1)N(Cc1cccc(Cl)c1)C(=O)c1ccccc1S2	-6%	?	-89*	-30%	.
COc1ccc(C(=O)Nc2nc(C)c(C(C)=O)s2)cc1S(=O)(=O)N1CCOCC1	0%	.	-92*	.	.
O=Cc1cc([B-](F)(F)F)cs1	.	.	20	.	.
CCCCCCn1ccc(=N)cc1	5%	?	-80*	.	-2%
CC(O)(c1ccc(F)c(F)c1)c1nc(-c2cccc(F)c2)cs1 (stereo not given)	0%	-12%	-7	-8%	.
COc1cccc(/C=C2\SC(=S)N(CCC(=O)NCCc3ccc(O)cc3)C2=O)c1	-2%	?	-100*	11µM*	4%
CC(C)CN1C(=O)C(=O)N(CC(=O)NC(C)CCc2ccccc2)C1=O (stereo not given)	5%	-10%	2	-12%	.
CC(C)=CCCC1(C)C=Cc2c(O)c3c(c(CC=C(C)C)c2O1)OC12C(=CCCC1C(C)(C)O[C@@]2(C/C=C(\C)C(=O)O)C(=O)O)C3=O (stereo not given in full)	.	-22%	.	i	.
O=C(NCC(=O)N1CCCC(C(F)(F)F)C1)c1ccccc1Br (stereo not given)	-6%	-19%	-3	i	.
CS(=O)(=O)c1nc(S(=O)(=O)c2ccc(Cl)cc2)c(N2CCN(CCO)CC2)s1	-17%	.	-63*	.	-1%
COC(=O)CCN(C1CCCCC1)S(=O)(=O)c1ccc(S(=O)(=O)N2CCCCC2)cc1	-8%	-3%	2	0%	12%
CCCCC(=O)N(C)c1c(CC)nc2c(OCCOC)cccn12	-1%	-15%	21	i	.
COc1ccc(-c2csc(NC(=O)CSc3nnc(Nc4ccccc4C)s3)n2)cc1	2%	-21%	-70*	?	2%
COc1cc(NC(=O)CCc2c(C)nc3cc(-c4ccccc4)nn3c2C)cc(OC)c1OC	3%	-8%	-104*	-14%	.
CCOC(=O)C(=Cc1ccc(Br)cc1)C(=O)OCC	-3%	14µM*	-100*	?	-8%
O=C(c1ccc2c(c1)N(Cc1cccc(Cl)c1)C(=O)c1ccccc1S2(=O)=O)N1CCCCCC1	2%	-11%	-65*	-14%	.
SMILES	Tb PYK inh	VACV Venus inh	HCMV antiviral	VACV mCherry inh	LmPK inh
CCS(=O)(=O)NCc1c(C)ncc2c1CCN(C(=O)c1ccc(F)cc1)C2	.	-22%	.	-27%	.
CS(=O)(=O)Nc1ccc(C2=NN(C(=O)C3CCCCC3)C(c3cccs3)C2)cc1 (stereo not given)	-3%	?	-62*	-21%	0%
NNc1nnc2c3cc(F)ccc3n(CCc3ccccc3)c2n1	0%	-2%	-94*	?	1%
CCC(C)NC(=O)COc1ccc(OCc2ccccc2)cc1 (stereo not given)	2%	-13%	-25	-1%	1%
Cc1cc(N2CCN(C(=O)c3ccco3)CC2)n2nc(-c3cccc(Cl)c3)cc2n1	0%	.	-101*	.	0%
COc1ccc(Cn2c(C(=O)O)c(CNCCc3ccco3)c3ccc(OC)cc32)cc1	8%	-3%	6	2%	.

Assay outcomes: PubChem BioAssay, National Center for Advancing Translational Sciences (NCATS)
